Results: paper PMC4336329 (PLoS ONE, 2015)
The whole screen tested about 310,000 compounds, of which about 14,000 (4.5%) showed an effect of 50% or more. The effect is printed as a negative number. Many of the other results were omitted from the sample, so strong results are more common in it than they were.

Target: human ether-à-go-go-related gene (hERG) potassium channel (human, UniProt Q12809)
Test: primary screen, population patch clamp on CHO cells stably expressing hERG; higher = less effect of the substance
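Further: peak tail current of the secondary pulse compared with the same well before compound.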

human ether-à-go-go-related gene (hERG) potassium channel, sequence (Q12809 whole entry, looked up): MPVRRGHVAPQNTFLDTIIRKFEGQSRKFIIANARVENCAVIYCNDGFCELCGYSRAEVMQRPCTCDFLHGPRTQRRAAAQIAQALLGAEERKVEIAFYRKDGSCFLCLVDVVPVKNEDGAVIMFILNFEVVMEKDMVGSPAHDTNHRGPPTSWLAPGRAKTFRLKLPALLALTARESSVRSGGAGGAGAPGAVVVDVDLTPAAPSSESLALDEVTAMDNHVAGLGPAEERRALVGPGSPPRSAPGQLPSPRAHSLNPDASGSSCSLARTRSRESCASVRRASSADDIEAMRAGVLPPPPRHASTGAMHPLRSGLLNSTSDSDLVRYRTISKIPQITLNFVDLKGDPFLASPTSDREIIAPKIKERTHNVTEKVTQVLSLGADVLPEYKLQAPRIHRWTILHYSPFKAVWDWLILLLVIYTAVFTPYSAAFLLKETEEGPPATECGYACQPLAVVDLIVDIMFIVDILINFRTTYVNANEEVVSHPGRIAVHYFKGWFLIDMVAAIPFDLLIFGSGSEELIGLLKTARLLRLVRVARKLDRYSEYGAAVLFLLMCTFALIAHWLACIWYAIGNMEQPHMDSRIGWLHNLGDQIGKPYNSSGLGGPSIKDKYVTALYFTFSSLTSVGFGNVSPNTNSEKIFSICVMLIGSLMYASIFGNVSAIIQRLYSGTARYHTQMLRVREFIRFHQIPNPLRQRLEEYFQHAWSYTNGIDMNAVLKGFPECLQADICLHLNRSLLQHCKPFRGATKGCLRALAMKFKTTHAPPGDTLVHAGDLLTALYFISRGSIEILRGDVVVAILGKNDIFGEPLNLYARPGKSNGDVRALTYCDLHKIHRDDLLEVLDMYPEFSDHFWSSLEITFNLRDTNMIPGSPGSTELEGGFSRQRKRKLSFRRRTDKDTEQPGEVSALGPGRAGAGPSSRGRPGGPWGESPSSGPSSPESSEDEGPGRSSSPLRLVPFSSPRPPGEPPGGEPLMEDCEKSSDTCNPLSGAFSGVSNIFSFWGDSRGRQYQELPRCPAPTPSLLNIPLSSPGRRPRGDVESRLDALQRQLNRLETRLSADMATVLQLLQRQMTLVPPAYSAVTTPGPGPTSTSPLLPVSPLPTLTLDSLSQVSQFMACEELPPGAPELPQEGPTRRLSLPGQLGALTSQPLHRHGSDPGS

Row | Compound | hERG current change (%, negative = inhibition) at 10uM
1 | CC(=O)Nc1ccc(C2=NN(c3ccccc3)C(c3cccs3)C2)cc1 (centres unmarked) | 7.7%
2 | COc1ccc(NC(=O)C(=O)NCCN2CCN(C(=O)c3ccc(C(C)(C)C)cc3)CC2)cc1 | -2.54%
3 | CCCCCCc1cc2cc(C(=O)NC)c(=N)oc2cc1O | -7.38%
4 | O=C(CC1SC(=O)N(Cc2ccccc2Cl)C1=O)Nc1nccs1 (centres unmarked) | -5.31%
5 | Cc1cccc(NC(=O)c2cc(C)nc3ccccc23)c1 | 14.7%
6 | Cc1ccc(C(=O)OC2CCN(c3ccc([N+](=O)[O-])cc3)CC2)cc1 | -1.78%
7 | C/C(CC(=O)N(C(C)C)C(C)C)=N\NC(=O)COc1ccc(Cl)cc1Cl | -22.6%
8 | COc1ccc(C2C(C(=O)c3cccs3)=C(O)C(=O)N2Cc2cccnc2)cc1OC (centres unmarked) | 5.03%
9 | Cc1cc(OCC(=O)NCc2ccncc2)c2c(C)cc(=O)oc2c1 | -30.1%
10 | COc1ccc(-c2cc(=O)oc3cc(OC(C)C(=O)O)ccc23)cc1 (centres unmarked) | 6.26%
11 | CCOC(=O)C1CCN(C(=O)c2cc(S(=O)(=O)N3CCc4ccccc43)ccc2OC)CC1 | -60.3%
12 | COc1ccc(C(=O)C2CCCN(Cc3cnc(N4CCOCC4)s3)C2)cc1F (centres unmarked) | -47.6%
13 | CCN1CCN(c2c(S(=O)(=O)c3ccc(C)c(C)c3)cnc3ccc(F)cc23)CC1 | -53.4%
14 | COc1ccc(C2=Nn3c(nnc3-c3ccccn3)SC2)cc1 | -34.3%
15 | COC(=O)c1ccc(-c2ccc(/C=N/N3C(=O)C4C5C=CC(CC5)C4C3=O)o2)cc1 (centres unmarked) | -16.1%
16 | CC(C)N(CCNC(=O)c1nn(Cc2ccccc2)c(=O)c2ccccc12)C(C)C | -66.1%
17 | N#Cc1ccccc1Oc1ccc(S(=O)(=O)N2CCCCC2)cn1 | -79.6%
18 | O=C(CSCc1ccccc1)Nc1ccc(F)c(F)c1 | -3.2%
19 | CN(CC(=O)Nc1ccc(Cl)cc1)CC(=O)Nc1cccc2ccccc12 | -2.26%
20 | CN(C)C1(CNC(=O)c2cccc(S(=O)(=O)NCc3ccccc3)c2)CCCCC1 | -49.5%
21 | COc1c(C)cc(Br)cc1C(=O)Nc1ccc(Cc2ccncc2)cc1 | -3.5%
22 | CCCOC(=S)NC(=O)c1sc2ccccc2c1Cl | 12.3%
23 | CC1(C)CC(=O)C(C=NCCN2CCN(C(=S)Nc3ccccc3)CC2)=C(O)C1 | -11.3%
24 | COC(=O)c1cccc(N(C(=O)CNC(=O)c2ccco2)C(C(=O)NC2CCCC2)c2ccco2)c1 (centres unmarked) | 6.89%
25 | COc1ccc(N2CCN(c3nc4ccccc4nc3NS(=O)(=O)c3ccccc3)CC2)cc1 | 1.21%

Row | Compound | hERG current change (%, negative = inhibition) at 10uM
26 | CCOC(=O)C1CCN(S(=O)(=O)c2ccc(Cl)s2)CC1 | -13.3%
27 | COc1ccc(N(C(C)C(=O)N/N=C/c2ccc(OC(C)C)cc2)S(C)(=O)=O)cc1 (centres unmarked) | -52.4%
28 | c1ccc2sc(C3CCN(Cc4nnnn4Cc4ccc5c(c4)OCO5)CC3)nc2c1 | -8.73%
29 | O=C(Cn1c(=O)oc2cc(S(=O)(=O)N3CCCC3)ccc21)N1CCc2ccccc2C1 | -32.3%
30 | COc1ccc(S(=O)(=O)NCC2CCCN(Cc3cccc(C(C)=O)c3)C2)cc1 (centres unmarked) | -43.9%
31 | CCOC(=O)c1cc(C#N)c(N2CCCC2)nc1-c1ccccc1 | -7.5%
32 | CCN(CC)CCn1c(NS(=O)(=O)c2ccc(C)cc2)nc2ccccc21 | -51%
33 | COCCCNCC(=O)Nc1ccc(OC(F)(F)F)cc1.Cl | -30%
34 | O=S(=O)(c1cccc2cccnc12)N1CCN(Cc2ccccc2)CC1 | -0.188%
35 | O=C(O)c1ccc(Cn2cnc3scc(-c4ccccc4)c3c2=O)cc1 | 20.8%
36 | O=C(CNCc1ccccc1)Nc1ccc(Oc2ccccc2)cc1 | -18.7%
37 | CC(C(=O)N1CCCc2c1c(=O)oc1ccc(O)cc21)N1CCc2ccccc2C1 (centres unmarked) | -56.5%
38 | CC(C)(O)C#Cc1ccc(C(=O)NCCc2ccc(S(N)(=O)=O)cc2)cc1 | 13.6%
39 | O=[N+]([O-])c1ccc(CNc2cccc(F)c2)s1 | -32.3%
40 | Clc1ccc(-c2nnc3sc(Cc4cccs4)nn23)c(Cl)c1 | -55.7%
41 | Cc1cccc2cc(CN(CC3CCCO3)C(=O)NC3CCCCC3)c(=O)[nH]c12 (centres unmarked) | -9.99%
42 | Cc1nn2c(N3CCCC3)cc(C(C)C)nc2c1-c1ccccc1 | 3.92%
43 | Cc1cccc(NC(=O)c2ccccc2OCC(=O)N2CCOCC2)c1C | -6.62%
44 | COC(=O)Nc1ccc(S(=O)(=O)N2CCC(C(=O)N(C)C3CCCCC3)CC2)cc1 | 9.22%
45 | CCOC(=O)N1CCN(Cc2nc3cc(NC(=O)c4ccco4)ccc3n2CC)CC1 | -58%
46 | COc1cc(NS(C)(=O)=O)ccc1Nc1c2ccccc2nc2ccccc12.Cl | -67.7%
47 | O=C(NC1CC1)C1CCN(S(=O)(=O)c2cc([N+](=O)[O-])ccc2Cl)CC1 | -28%
48 | COc1ccc2sc(N(CCN(C)C)C(=O)c3cc(Cl)sc3Cl)nc2c1.Cl | -0.167%
49 | CC(=O)Cn1ncc(N2CCOCC2)c(Cl)c1=O | 4.26%
50 | CCCCCn1c(=N)n(CC(O)COc2ccccc2OC)c2ccccc21.Cl (centres unmarked) | -81.1%
